Several values for one entry are separate records, joined by “and”; a condition that tells them apart may be missing. Equal values may be shown once. Where a structure was tested more than once in an assay, its records may differ in their call. Activity calls are given as the source filed them. The calls were made as follows: active = hit-call score of the fitted dose curve at least 0.9, where 1 is the maximum; inactive = score below 0.9.
Tests used:
[1] = read-out: Interleukin 17F (IL17F), IL17F (gene 112744); assay: BSK_BT_xIL17F: BioMAP Diversity Plus: BT Assay for Interleukin 17F (IL17F) Biomarker Activity (AID 2284243); conditions: primary human B cells with PBMC
Procedure, shortened: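 Compound was added to co-cultures of human B cells and PBMC. After 24 hours, IL-17F released into the medium was measured with LumineX xMAP technology. Responses were then fitted upward relative to DMSO.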

[2] = read-out: Actin alpha 1 (ACTA1), ACTA1 (gene 58); assay: BSK_MyoF_ACTA1: BioMAP Diversity Plus: MyoF Assay for Actin alpha 1 (ACTA1) Biomarker Activity (AID 2284244); conditions: primary human lung fibroblasts
Procedure, shortened: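 MyoF fibroblast system (human lung); a-SMA quantified via ELISA at 24 h; DMSO-normalised, gain-of-signal endpoint.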

[3] = read-out: Interleukin 2 (IL2), IL2 (gene 3558); assay: BSK_BT_xIL2: BioMAP Diversity Plus: BT Assay for Interleukin 2 (IL2) Biomarker Activity (AID 2284245); conditions: primary human B cells with PBMC
Procedure, shortened: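 Co-cultures of primary human B cells and PBMC are treated with chemical and sampled at 24 h. IL-2 secretion is quantified by Luminex xMAP, with DMSO-treated wells as baseline.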

[4] = read-out: Basic fibroblast growth factor (bFGF), FGF2 (gene 2247); assay: BSK_MyoF_bFGF: BioMAP Diversity Plus: MyoF Assay for Basic fibroblast growth factor (bFGF) Biomarker Activity (AID 2284246); conditions: primary human lung fibroblasts
Procedure, shortened: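 Fibroblasts from human lung, 24 h dosing. bFGF by ELISA; gain of signal over DMSO.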

[5] = read-out: Collagen IV, COL4A1 (gene 1282); assay: BSK_MyoF_CollagenIV: BioMAP Diversity Plus: MyoF Assay for Collagen IV Biomarker Activity (AID 2284247); conditions: primary human lung fibroblasts
Procedure, shortened: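 Lung fibroblasts (human primary) treated with chemicals were assayed after 24 h for Collagen IV using an ELISA, with DMSO serving as negative control and baseline for a positive-direction fit.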

[6] = read-out: Monokine induced gamma interferon (MIG), CXCL9 (gene 4283); assay: BSK_KF3CT_MIG: BioMAP Diversity Plus: KF3CT Assay for Monokine induced gamma interferon (MIG) Biomarker Activity (AID 2284248); conditions: primary human keratinocytes with fibroblasts
Procedure, shortened: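 KF3CT system: keratinocyte/fibroblast co-culture, 24 h post-dose, MIG by ELISA; activity vs DMSO, positive fitting direction.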

[7] = read-out: Collagen I, COL1A1 (gene 1277); assay: BSK_hDFCGF_CollagenI: BioMAP Diversity Plus: hDFCGF Assay for Collagen I Biomarker Activity (AID 2284250); conditions: primary human foreskin fibroblasts
Procedure, shortened: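 Readout: Collagen I by ELISA after 24 h compound treatment of primary human foreskin fibroblasts. Endpoint analysed for increases relative to DMSO; total protein by SRB in parallel wells flagged cytotoxicity.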

[8] = read-out: Interferon-inducible T-cell alpha chemoattractant (ITAC), CXCL11 (gene 6373); assay: BSK_hDFCGF_ITAC: BioMAP Diversity Plus: hDFCGF Assay for Interferon-inducible T-cell alpha chemoattractant (ITAC) Biomarker Activity (AID 2284251); conditions: primary human foreskin fibroblasts
Procedure, shortened: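 Measured by ELISA, the chemokine level serves as the endpoint in human skin fibroblast primary cultures 24 h after compound addition. Increases relative to DMSO-treated wells define activity.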

[9] = read-out: Plasminogen activator inhibitor-1 (PAI1), SERPINE1 (gene 5054); assay: BSK_KF3CT_PAI1: BioMAP Diversity Plus: KF3CT Assay for Plasminogen activator inhibitor-1 (PAI1) Biomarker Activity (AID 2284252); conditions: primary human keratinocytes with fibroblasts
Procedure, shortened: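 In this co-culture of primary human keratinocytes and foreskin fibroblasts, PAI-1 was measured by ELISA at 24 h and fitted upward from DMSO.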

[10] = read-out: Monocyte Chemoattractant Protein-1 (MCP1), CCL2 (gene 6347); assay: BSK_IMphg_MCP1: BioMAP Diversity Plus: IMphg Assay for Monocyte Chemoattractant Protein-1 (MCP1) Biomarker Activity (AID 2284253); conditions: primary human endothelial cells with macrophages
Procedure, shortened: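 ELISA readout of MCP-1 at 24 hours in IMphg co-cultures of venular endothelial cells and macrophages, normalised to DMSO; parallel cultures stained with sulforhodamine B for overt cytotoxicity.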

Q: `NCC(F)(F)C(F)(F)C(F)(F)C(F)(F)F` was tested. Which outcome [1] did it give?
A: Its outcome is “inactive”.

Q: And the outcome [2]?
A: Its outcome is “inactive”.

Q: What about the outcome [3] of the same compound?
A: Its outcome is “inactive”.

Q: What about the outcome [4] of the same compound?
A: The outcome was “inactive”.

Q: And the outcome [5]?
A: The outcome was “inactive”.

Q: What about the outcome [6] of the same compound?
A: Its outcome is “inactive”.

Q: What about the outcome [7] of the same compound?
A: Its outcome is “inactive”.

Q: And the outcome [8]?
A: Its outcome is “inactive”.

Q: What about the outcome [9] of the same compound?
A: Its outcome is “inactive”.

Q: What about the outcome [10] of the same compound?
A: The outcome was “inactive”.

Q: What does the source list for `O=S(=O)(O)CCC(F)(F)C(F)(F)C(F)(F)C(F)(F)C(F)(F)C(F)(F)F`?
A: outcome [1]: inactive; outcome [2]: inactive; outcome [3]: inactive; outcome [4]: inactive; outcome [5]: inactive; outcome [6]: inactive; outcome [7]: inactive; AC50 [8]: 1.38 µM (active); outcome [8]: inactive; outcome [9]: inactive; outcome [10]: inactive

Q: With `C[Si](C)(C)C(F)(F)C(F)(F)C(F)(F)F` as the compound, how does the outcome [1] read?
A: Its outcome is “inactive”.

Q: What about the outcome [2] of the same compound?
A: Its outcome is “inactive”.

Q: And the outcome [3]?
A: Its outcome is “inactive”.

Q: What about the outcome [4] of the same compound?
A: The outcome was “inactive”.

Q: What about the outcome [5] of the same compound?
A: Its outcome is “inactive”.

Q: And the outcome [6]?
A: The outcome was “inactive”.

Q: What about the outcome [7] of the same compound?
A: Its outcome is “inactive”.

Q: And the outcome [8]?
A: Its outcome is “inactive”.

Q: What about the outcome [9] of the same compound?
A: The outcome was “inactive”.

Q: What about the outcome [10] of the same compound?
A: Its outcome is “inactive”.

Q: What does the source list for `FC(F)=C(F)C(F)(F)C(F)(F)C(F)(F)C(F)(F)C(F)(F)C(F)(F)F`?
A: outcome [1]: inactive; outcome [2]: inactive; outcome [3]: inactive; outcome [4]: inactive; outcome [5]: inactive; outcome [6]: inactive; outcome [7]: inactive; outcome [8]: inactive; outcome [9]: inactive; outcome [10]: inactive

Q: Which results are given for `FC(F)C(F)(F)COCC1CO1` (configuration not stated)?
A: outcome [1]: inactive; outcome [2]: inactive; outcome [3]: inactive; outcome [4]: inactive; outcome [5]: inactive; outcome [6]: inactive; outcome [7]: inactive; outcome [8]: inactive; outcome [9]: inactive; outcome [10]: inactive

Q: How did the outcome [1] turn out when `OCc1c[nH]c2ccccc12` was run?
A: The outcome was “inactive”.

Q: What about the outcome [2] of the same compound?
A: Its outcome is “inactive”.

Q: What about the AC50 [3] of the same compound?
A: Its AC50 is 1.81 µM (active).

Q: What about the outcome [4] of the same compound?
A: Its outcome is “inactive”.

Q: What about the outcome [5] of the same compound?
A: The outcome was “inactive”.

Q: `FC(F)(F)COC(OCC(F)(F)F)OCC(F)(F)F` was tested. Which outcome [1] did it give?
A: The outcome was “inactive”.

Q: And the outcome [2]?
A: The outcome was “inactive”.

Q: And the outcome [3]?
A: The outcome was “inactive”.

Q: And the outcome [4]?
A: The outcome was “inactive”.

Q: And the outcome [5]?
A: Its outcome is “inactive”.

Q: And the outcome [6]?
A: The outcome was “inactive”.

Q: And the outcome [7]?
A: The outcome was “inactive”.

Q: What about the outcome [8] of the same compound?
A: Its outcome is “inactive”.

Q: What about the outcome [9] of the same compound?
A: The outcome was “inactive”.

Q: What about the outcome [10] of the same compound?
A: The outcome was “inactive”.

Q: With `S=P(N1CC1)(N1CC1)N1CC1` as the compound, how does the AC50 [1] read?
A: The AC50 was 20.9 µM (active).

Q: What about the outcome [2] of the same compound?
A: The outcome was “inactive”.

Q: What about the outcome [3] of the same compound?
A: The outcome was “inactive”.

Q: And the outcome [4]?
A: The outcome was “inactive”.

Q: What about the outcome [5] of the same compound?
A: The outcome was “inactive”.

Q: For `Cc1cccc(O)c1C`, which outcome [1] is on record?
A: The outcome was “inactive”.

Q: And the outcome [2]?
A: The outcome was “inactive”.

Q: What about the outcome [3] of the same compound?
A: Its outcome is “inactive”.

Q: And the outcome [4]?
A: The outcome was “inactive”.

Q: What about the outcome [5] of the same compound?
A: The outcome was “inactive”.

Q: How did the AC50 [1] turn out when `OC(O)(C(F)C(O)(O)C(F)(F)F)C(F)(F)F` was run?
A: Its AC50 is 46.7 µM (active) and 30 µM (active).

Q: And the outcome [2]?
A: The outcome was “inactive”.

Q: And the AC50 [3]?
A: The AC50 was 40.6 µM (active) and 22.3 µM (active).

Q: And the outcome [4]?
A: The outcome was “inactive”.

Q: And the outcome [5]?
A: The outcome was “inactive”.

Q: And the outcome [6]?
A: Its outcome is “inactive”.

Q: And the outcome [7]?
A: The outcome was “inactive”.

Q: And the AC50 [8]?
A: The AC50 was 8.03 µM (active) and 15 µM (active).

Q: What about the outcome [9] of the same compound?
A: The outcome was “inactive”.

Q: What about the outcome [10] of the same compound?
A: The outcome was “inactive”.

Q: How did the outcome [1] turn out when `O=C(Cl)C(F)(F)C(F)(F)C(F)(F)C(=O)Cl` was run?
A: The outcome was “inactive”.

Q: And the outcome [2]?
A: Its outcome is “inactive”.

Q: What about the outcome [3] of the same compound?
A: The outcome was “inactive”.

Q: What about the outcome [4] of the same compound?
A: Its outcome is “inactive”.

Q: And the outcome [5]?
A: The outcome was “inactive”.

Q: What about the outcome [6] of the same compound?
A: Its outcome is “inactive”.

Q: And the outcome [7]?
A: Its outcome is “inactive”.

Q: And the outcome [8]?
A: Its outcome is “inactive”.

Q: And the outcome [9]?
A: The outcome was “inactive”.

Q: And the outcome [10]?
A: The outcome was “inactive”.

Q: `FC(F)(F)C(F)(F)C(F)(F)C(F)(F)C(F)(F)C(F)(F)I` was tested. Which outcome [1] did it give?
A: The outcome was “inactive”.

Q: And the AC50 [2]?
A: The AC50 was 17.8 µM (active) and 30 µM (active).

Q: And the outcome [3]?
A: Its outcome is “inactive”.

Q: And the outcome [4]?
A: The outcome was “inactive”.

Q: What about the AC50 [5] of the same compound?
A: Its AC50 is 51.3 µM (active) and 47.7 µM (active).

Q: And the outcome [6]?
A: Its outcome is “inactive”.

Q: And the outcome [7]?
A: The outcome was “inactive”.

Q: What about the AC50 [8] of the same compound?
A: The AC50 was 47.4 µM (active).

Q: And the outcome [8]?
A: Its outcome is “inactive”.

Q: And the outcome [9]?
A: Its outcome is “inactive”.

Q: And the outcome [10]?
A: Its outcome is “inactive”.

Q: `OCCC(F)(F)C(F)(F)C(F)(F)C(F)(F)F` was tested. Which outcome [1] did it give?
A: The outcome was “inactive”.

Q: What about the outcome [2] of the same compound?
A: Its outcome is “inactive”.

Q: And the outcome [3]?
A: Its outcome is “inactive”.

Q: And the outcome [4]?
A: Its outcome is “inactive”.

Q: And the outcome [5]?
A: Its outcome is “inactive”.

Q: What about the outcome [6] of the same compound?
A: The outcome was “inactive”.

Q: And the outcome [7]?
A: Its outcome is “inactive”.

Q: And the outcome [8]?
A: Its outcome is “inactive”.

Q: What about the outcome [9] of the same compound?
A: Its outcome is “inactive”.

Q: What about the outcome [10] of the same compound?
A: Its outcome is “inactive”.

From PubChem BioAssay (EPA / NIEHS)
